The source of these data is PubChem BioAssay (NCATS).

Each structure is given as a SMILES string. Values joined by “and” are separate entries in the source; they are usually repeats but may differ in a detail not shown here. Identical values can stand only once. Records with an inconclusive call do not appear. Some structures have more than one record in an assay (separate samples or runs), and their calls can disagree. Active and inactive are the calls of the source. The call rests on the fitted dose curve; in most records, active means well fitted curve in the direction sought with a large enough effect; inconclusive means small, poorly fitted or top-dose-only effect, or another doubt; inactive means no such curve, though single readings can be large; an effect the other way counts as inactive or inconclusive.

Assay [1] can be described thus: Viability qHTS for spleen associated tyrosine kinase inhibitor (SYKi) naive MV4-11 cells (AID 1963823). Further: nearly all actives have a fitted effect of over 40% in size. In short, it runs like this:
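Read-out: CellTiter-Glo luminescence. Exposure: 72 hr, 37 C, 5% CO2, 95% humidity. Cells: MV4-11 without SYK inhibitor history, 500/well, qHTS format.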
A general note: In qHTS, concentration-response curves come from the screen itself.

Assay [2] can be described thus: Viability qHTS for spleen associated tyrosine kinase inhibitor (SYKi) drug resistant MV4-11 cells (AID 1963824). Further: nearly all actives have a fitted effect of over 35% in size. Put shortly:
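SYK-inhibitor-resistant MV4-11 AML cells were seeded at 500 per well onto compound and cultured 72 hours (37 °C, 5% CO2). CellTiter-Glo was then added, and after 10 min at room temperature, luminescence gave viability.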

The nature of assay [3]: Quantitative highthroughput screen to assess conditional lethalithy of NOMO1 cells grown in RPMI1640 with untreated serum (RPMI+s) (AID 1963876). Further: nearly all actives have a fitted effect of over 35% in size.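 On Viability: 100% = DMSO wells and 0% = empty wells without cells.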 Put shortly: (§1)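 Each medium arm—HPLM with 10% dialyzed FBS, or RPMI1640 with 5 mM glucose and 10% untreated or dialyzed FBS—was screened against an 11-point, 3-fold compound titration for 48 h at 37 °C, with CellTiter-Glo luminescence as endpoint.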

Assay [4] is described as follows: Quantitative highthroughput screen to assess conditional lethalithy of NOMO1 cells grown in RPMI1640 with dialyzed fetal bovine serum (RPMI+ds) (AID 1963877). Further: nearly all actives have a fitted effect of over 30% in size.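 On Viability: series mostly up to about 46 µM; 100% = DMSO control wells and 0% = empty wells.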 Put shortly:
as §1

Assay [5] can be described thus: Quantitative highthroughput screen to assess conditional lethalithy of NOMO1 cells grown in Human Plasma-Like Medium with dialyzed fetal bovine serum (HPLM+ds) (AID 1963878). Further: nearly all actives have a fitted effect of over 35% in size.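 On Viability: 100% = DMSO wells and 0% = empty wells on each plate.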 Put shortly: as §1
Assay [6] can be described thus: Quantitative highthroughput screen to assess conditional lethalithy of P12 Ichikawa cells grown in Human Plasma-Like Medium with dialyzed fetal bovine serum (HPLM+ds) (AID 1963879). Further: nearly all actives have a fitted effect of over 35% in size. On Viability: series mostly up to about 46 µM. To be noted: Potency: viability. In short, it runs like this: as §1
Assay [7] in a line: Quantitative highthroughput screen to assess conditional lethalithy of P12 Ichikawa cells grown in RPMI1640 with dialyzed fetal bovine serum (RPMI+ds) (AID 1963880). Further: nearly all actives have a fitted effect of over 35% in size.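 On Viability: 100% = DMSO wells and 0% = empty wells on each plate.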 The following applies: Potency: P12-Ichikawa viability. Put shortly:
as §1

Assay [8] can be described thus: Quantitative highthroughput screen to assess conditional lethalithy of P12 Ichikawa cells grown in RPMI1640 with untreated serum (RPMI+s) (AID 1963881). Further: nearly all actives have a fitted effect of over 35% in size.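 On Viability: series mostly up to about 46 µM; 100% = DMSO wells and 0% = empty wells without cells.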 To be noted: Potency: viability. In short, it runs like this: as §1
A short description of assay [9]: Cellular viability qHTS for adrenocortical cancer (ACC) cell line SW-13 (AID 1963989). Further: nearly all actives have a fitted effect of over 65% in size.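 On activity (max response): cells grown in serum-free medium with ITS supplement; on the % scale 0 is the no-effect control and ±100 the full control effect.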 The following applies: SW-13 ACC cells viability, CellTiter-Glo, 48 h; activity (max response): stronger effect = lower value. Put shortly: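 Compound titrations (up to 46 uM final, in DMSO) were applied to SW-13 cells for 48 h at 37C/5% CO2. Reading used CellTiter-Glo after 20 min at room temperature; fitted curves yielded IC50 and efficacy.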

The nature of assay [10]: Quantitative highthroughput screen to assess conditional lethalithy of SEM cells grown in Human Plasma-Like Medium with dialyzed fetal bovine serum (HPLM+ds) (AID 1963882). Further: nearly all actives have a fitted effect of over 35% in size. On Viability: series mostly up to about 46 µM. Put shortly: as §1
A short description of assay [11]: Quantitative highthroughput screen to assess conditional lethalithy of SEM cells grown in RPMI1640 with dialyzed fetal bovine serum (RPMI+ds) (AID 1963884). Further: nearly all actives have a fitted effect of over 35% in size.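 On Viability: series mostly up to about 46 µM; 100% = DMSO control wells and 0% = empty wells without cells.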 Put shortly: as §1
A short description of assay [12]: Cellular viability qHTS for adrenocortical cancer (ACC) cell line NCI-H295R (AID 1963990). Further: nearly all actives have a fitted effect of over 60% in size. Put shortly:
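Readout: CellTiter-Glo luminescence, 20 min RT. Exposure: 48 h, 37C/5% CO2. Cells: NCI-H295R, ITS-DMEM serum-free. Range: up to 46 uM. Analysis: 4PL fit, IC50 plus efficacy.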

A short description of assay [13]: Quantitative highthroughput screen to assess conditional lethalithy of SEM cells grown in RPMI1640 with unreated serum (RPMI+s) (AID 1963883). Further: nearly all actives have a fitted effect of over 35% in size.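 On Viability: 100% = DMSO wells and 0% = empty wells without cells.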 Put shortly: as §1
Potency means the concentration at half of the fitted maximal effect.

In the case of `NC(=O)c1cccc(-c2cc(Nc3ccc(OC(F)(F)F)cc3)ncn2)c1`, the Potency in [1] was 10.3 µM (active) and 5.25 µM (active); in assay [2] it was 9.2 µM (active) and 5.9 µM (active); in assay [9], 15.8 µM (active). In addition, the Potency entry in [3], in assay [4], in assay [5], in assay [6], in assay [7] and in [8] was “inactive” each time.
Take `Fc1ccc(Cl)cc1-c1nc(Nc2ccncc2)c2nccnc2n1`: the Potency result in assay [1] was “inactive and 18.6 µM (active)”. Besides, the Potency entry in [2], in [3], in [4], in assay [5], in [6] and in [7] was “inactive” throughout. Moreover, the Potency entry in assay [8], in [10], in assay [11] and in assay [12] was “inactive” in each case.
Turning to `O=C(CCCCCCC(=O)Nc1ccccc1)NO`, the Potency was 1.64 µM (active) and 1.48 µM (active) in assay [1]; 1.3 µM (active) and 1.18 µM (active) in assay [2]; 14.8 µM (active) in assay [3]; 16.6 µM (active) in assay [4]; 10.5 µM (active) in assay [5]; 4.18 µM (active) in [6]. Also, the Potency in assay [7] was 3.32 µM (active); in [8], 3.32 µM (active); in assay [13] it was 3.72 µM (active); in assay [11], 3.32 µM (active).
`CCn1c(-c2nonc2N)nc2cncc(CNC3CCNCC3)c21`: the Potency in assay [1] is 2.91 µM (active) and 2.95 µM (active); in assay [2], 7.31 µM (active) and 5.25 µM (active); in [3], 9.35 µM (active); in assay [4], 18.7 µM (active); in assay [5], 3.72 µM (active); in assay [6], 6.62 µM (active). For the same molecule, the Potency in assay [7] is 18.7 µM (active); in [8], 23.5 µM (active). The activity (max response) in assay [9] is -7.16% (inactive).
Consider `CC1=CC(=O)c2ccccc2C1=O`, for which the Potency was 7.42 µM (active) in assay [1], 4.68 µM (active) in [2] and 16.6 µM (active) in assay [10]. In addition, the Potency entry in assay [3], in [4], in [5], in assay [6], in assay [7] and in assay [8] was “inactive” throughout. Also, the Potency result in assay [12] is “inactive”. In [9], the activity (max response) was 13.5% (inactive).
Regarding `CC1CNc2c(cccc2S(=O)(=O)N[C@@H](CCCN=C(N)N)C(=O)N2CC[C@@H](C)C[C@@H]2C(=O)O)C1` (stereo not given in full), the Potency entry in [1], in assay [2], in assay [3], in assay [4], in [5] and in [6] was “inactive” in each case. For the same molecule, the Potency result in assay [7], in [8], in assay [13], in [11] and in assay [12] was “inactive” in each case. Moreover, in assay [9], the activity (max response) is -14.2% (inactive).
As for `C[Se]CCC(N)C(=O)O` (stereo not given), the Potency entry in [1], in assay [2], in [3], in [4], in assay [5] and in assay [6] was “inactive” throughout. For the same molecule, the Potency entry in assay [7] and in assay [8] was “inactive” each time. For the same molecule, the activity (max response) in [9] is -4.29% (inactive).
`CN[C@@H](C)[C@H]1[C@H](O)C[C@@]2(C)[C@@H]3CC[C@H]4C(C)(C)[C@@H](NC)CC[C@@]45C[C@@]35CC[C@]12C`: in assay [1], the viability (% of control) was 79.2% [at 9.25 µM] (inactive). In [2], the viability, % of control is 80.2% [at 9.25 µM] (inactive). In addition, the Potency entry in assay [3], in [4], in assay [5], in assay [6], in assay [7] and in assay [8] was “inactive” each time. The Potency entry in assay [13] and in assay [11] was “inactive” each time. Besides, the activity (max response) in [9] was -3.37% (inactive).
As for `NCCc1cnc[nH]1`, in assay [1], the Potency is 13.3 µM (active). Further, the Potency result in assay [2], in [3], in [4], in [5], in [6] and in [7] was “inactive” throughout. Moreover, the Potency entry in assay [8], in assay [10] and in assay [12] was “inactive” in each case. Moreover, the activity (max response) in [9] was 7.56% (inactive) and -0.338% (inactive).
Regarding `NC1CCC(N[C@@H]2C[C@H]2c2ccccc2)CC1` (stereo not given in full), the Potency entry in assay [1], in assay [2], in assay [3], in [4], in [5] and in [6] was “inactive” in each case. Also, the Potency result in [7], in assay [8], in assay [13] and in [11] was “inactive” each time. In [9], the activity (max response) is -23.4% (inactive).
Regarding `CCN(CC)Cc1ccc2cc(COC(=O)Nc3ccc(C(=O)NO)cc3)ccc2c1`, the Potency in [1] is 291 nM (active) and 468 nM (active); in assay [2], 206 nM (active) and 372 nM (active); in assay [3] it was 3.72 µM (active); in assay [4], 3.72 µM (active); in assay [5], 2.96 µM (active); in assay [6], 2.35 µM (active). The Potency was 2.35 µM (active) in [7]; 2.35 µM (active) in [8]; 2.09 µM (active) in assay [13]; 1.87 µM (active) in assay [11]; 2.82 µM (active) in assay [9]; 1.78 µM (active) in [12].
Turning to `CC[C@@H](C)[C@H](NC(=O)[C@H](CC1CCCCC1)NC(=O)c1ccno1)C(=O)N1CCC2(CCc3ccccc32)CC1`, the Potency in [1] was 13 µM (active); in [2] it was 18.4 µM (active). In addition, the Potency result in [3], in assay [4], in [5], in assay [6], in assay [7] and in assay [8] was “inactive” throughout. The Potency result in assay [12] was “inactive”. In addition, the activity (max response) in [9] is -1.23% (inactive).
`COc1cc(NS(=O)(=O)c2ccc(N)cc2)nc(OC)n1`: the Potency entry in assay [1], in assay [2], in [3], in assay [4], in assay [5] and in assay [6] was “inactive” in each case. Further, the Potency entry in [7], in assay [8], in assay [13], in [11] and in assay [12] was “inactive” throughout. In addition, the activity (max response) in [9] was -1.49% (inactive).
As for `OCCC#Cc1nc(-c2ccc(F)cc2)c(-c2ccncc2)n1CCCc1ccccc1`, the Potency was 20.6 µM (active) in [1]; 10.3 µM (active) and 11.8 µM (active) in [2]; 18.7 µM (active) in assay [11]. Further, the Potency entry in assay [3], in [4], in assay [5], in assay [6], in assay [7] and in [10] was “inactive” in each case. Moreover, the Potency result in assay [13] is “inactive”.
As for `Cc1ccc(CN2CCNCC2)cc1NC(=O)CNc1ccc(F)c(F)c1`, the Potency result in assay [1], in [2], in [3], in assay [4], in [5] and in assay [6] was “inactive” in each case. The Potency entry in assay [7], in assay [8], in assay [13], in assay [11] and in [12] was “inactive” in each case. For the same molecule, the activity (max response) in assay [9] was 11.8% (inactive).
